From PubChem BioAssay AID588675 (Johns Hopkins Ion Channel Center, 2011)
The whole screen tested about 310,000 compounds, of which about 1,900 (0.61%) were called active.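 How the source made its calls: active means plate-corrected calcium response at least 3 library SD above typical, normal starting fluorescence, not activating the receptor alone; inactive means the rest.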 The sample as a whole holds a higher share of actives than the screen did.

Biological target: Mas-related G-protein coupled receptor member X1 (Homo sapiens) (UniProt Q96LB2)
Assay: positive allosteric modulators of MrgX1, primary screen, HEK293 cells, Fluo-4 calcium flux (AID 588675);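 further: compound read alongside a low EC10 to EC30 dose of BAM8-22 agonist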;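 on B-score: peak minus trough fluorescence over baseline measured at the second addition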
Conditions: MrgX1-HEK293, Fluo-4 calcium flux, FDSS, at 10 µM; hits give high values

Chain of Mas-related G-protein coupled receptor member X1 (Homo sapiens) (Q96LB2 whole entry, looked up): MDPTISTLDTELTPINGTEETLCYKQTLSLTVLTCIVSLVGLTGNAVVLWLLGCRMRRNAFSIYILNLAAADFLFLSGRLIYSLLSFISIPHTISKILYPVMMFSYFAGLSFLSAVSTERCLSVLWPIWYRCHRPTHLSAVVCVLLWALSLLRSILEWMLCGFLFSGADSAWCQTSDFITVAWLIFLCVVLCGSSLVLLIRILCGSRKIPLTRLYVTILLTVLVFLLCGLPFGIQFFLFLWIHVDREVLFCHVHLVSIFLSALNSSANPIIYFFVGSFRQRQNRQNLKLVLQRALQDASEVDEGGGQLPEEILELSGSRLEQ

Row | Structure (SMILES) | B-score
1 | CCN(CC)C(=O)CC1(c2ccccc2OC)CCOC(C(C)C)C1 (stereo not drawn) | inactive
2 | COc1ccc(Cl)cc1NC(=O)CN(C)C(=O)c1cc(-c2cccs2)nn1-c1ccccc1 | inactive
3 | N/C(=N\OC(=O)CCn1cccc(C(F)(F)F)c1=O)c1ccc(OC(F)(F)F)cc1 | inactive
4 | CCC1(CC)Cc2ccccc2-c2nc3ccccc3c(=O)n21 | inactive
5 | O=C(CNC(=O)OCc1ccccc1)Oc1cc2oc(=O)cc(-c3ccccc3)c2cc1Cl | inactive
6 | COCCOCCn1cnc2ccccc21 | inactive
7 | O=C(NCC(=O)N1CCCC(C(F)(F)F)C1)c1ccccc1F (stereo not drawn) | inactive
8 | COc1cccc(-c2cnc(OC(C)(C)C)nc2OC(C)(C)C)c1 | 6.93 (active)
9 | O=C(NC(Cc1ccccc1)C(=O)O)/C(=C\c1ccccc1)NC(=O)c1ccco1 (stereo not drawn) | inactive
10 | Cc1c(C(=O)N(C)CCc2cnn(C)c2)oc2c(F)cccc12 | inactive
11 | COc1ccc(C(=O)C2CCCN(C(=O)c3cc4nc(C)cc(C)n4n3)C2)cc1F (stereo not drawn) | inactive
12 | Cc1occc(=O)c1OCc1ccc(F)cc1 | inactive
13 | O=C(N/N=C/C=C/c1ccccc1)C1CC1(c1ccccc1)c1ccccc1 (stereo not drawn) | 14.2 (active)
14 | Cc1cc(C(=O)Nc2ccccc2N2CCOCC2)c2ccccc2n1 | inactive
15 | COc1ccc(/C(C)=N/NC(=O)CCC(=O)Nc2ccc(Cl)cc2Cl)c(OC)c1 | inactive
16 | O=C(/C=C/c1ccc(OCc2c(F)cccc2Cl)cc1)N1CCOCC1 | inactive
17 | O=C(NC1C2CC3CC(C2)CC1C3)c1ccc(N2CCNCC2)c([N+](=O)[O-])c1 (stereo not drawn) | inactive
18 | COc1ccc(NC(=O)CN(C)C(=O)c2cc(-c3ccc(C)o3)nc3ccccc23)cc1 | inactive
19 | Cc1nn2cc(-c3ccc(Cl)cc3)cnc2c1Br | inactive
20 | Cc1cc(NC(=O)OC(C)C)ccc1-c1ccc(NC(=O)OC(C)C)cc1C | inactive
21 | COc1ccc(C(=O)NC(=S)NC2CCCCC2)cc1 | 7.2 (active)
22 | Cc1ccc(-n2cnc3ncnc(-c4ccccc4)c32)cc1 | 7.18 (active)

Row | Structure (SMILES) | B-score
23 | Cn1nc(C(F)(F)F)c(-c2ccc(F)cc2)c1NC(=O)CSCC(=O)O | inactive
24 | Cc1ccc(NS(=O)(=O)c2cn(C)c(=O)n(C)c2=O)c(C)c1 | inactive
25 | NC(=O)[C@H]1CC2(CC(c3cccc(NC(=O)[C@H]4CCC(=O)N4)c3)=NO2)CN1C(=O)c1ccccc1C(=O)c1ccccc1 (stereo partly drawn) | inactive
26 | COc1cccc(Cn2cnc3c([N+](=O)[O-])c(C)c(C)cc32)c1 | inactive
27 | COc1cccc(NS(=O)(=O)c2ccc(-c3coc(C)n3)cc2)c1 | inactive
28 | Cc1ccccc1NC(=O)c1nn(-c2ccc(F)c(F)c2)ccc1=O | inactive
29 | O=C1C(Cc2ccc(O)cc2)NC(=S)N1Cc1ccccc1 (stereo not drawn) | 9.49 (active)
30 | COC(=O)c1ccc(/C=N/N2C(C)CCCC2C)cc1 (stereo not drawn) | 6.7 (active)
31 | COc1ccc(C(=O)/C=C/c2ccc(-c3ccccc3)cc2)cc1CSCC(=O)O | inactive
32 | CCS(=O)(=O)C1=NSC2=NC(=O)/C(=C\c3ccc(OS(=O)(=O)c4ccccc4)cc3)C(=N)N21 | 24.2 (active)
33 | CC(C)CCn1cnc2c1c(=O)n(CC(=O)NC(N)=O)c(=O)n2Cc1ccccc1 | inactive
34 | COc1ccc(C(=O)NNC(=S)NC(=O)c2ccccc2)cc1 | inactive
35 | COc1cccc2c(C)c(C(=O)O)[nH]c12 | inactive
36 | COc1cc2c(cc1OC)C(c1ccccc1Br)NC(=O)C2 (stereo not drawn) | inactive
37 | CCCCn1c(N)c(N(CCOC)C(=O)COc2c(C)cccc2C)c(=O)[nH]c1=O | inactive
38 | S=c1nc(C23CC4CC(CC(C4)C2)C3)nc2sccn12 | inactive
39 | COc1ccc(N2C(=O)C(Cc3ccccc3)NC2=S)cc1 (stereo not drawn) | inactive
40 | O=[N+]([O-])C(=c1ccc2c(c1)N1C3=C(CCCC3)CC3CCCCC31N=2)[N+](=O)[O-] (stereo not drawn) | inactive
41 | Clc1ccc(Nc2ncnc3c2nnn3Cc2ccccc2)cc1 | inactive
42 | COc1ccc(Cc2nnc(SCC(=O)Nc3ccc(C)c(C)c3)o2)cc1OC | inactive
43 | O=C(c1cccc(-n2cccc2)c1)N1CCN(S(=O)(=O)c2ccc(F)cc2)CC1 | inactive
44 | Cc1nccn1CCC1CCCCN1C(=O)CCc1nnc(-c2ccsc2)o1 (stereo not drawn) | inactive

Row | Structure (SMILES) | B-score
45 | NC(=O)c1c(Nc2nc3c(F)cccc3s2)sc2c1CCCC2 | 8.33 (active)
46 | Cc1ccc2c(=O)oc(N(C)C)nc2c1 | inactive
47 | Cc1c(C(=O)NCC2CCCO2)sc2nc(-c3ccccc3)cn12 (stereo not drawn) | inactive
48 | Cc1cc(N2C(=O)c3ccc(C(=O)NCc4ccccc4)cc3C2=O)no1 | inactive
49 | CC(=O)N1c2ccc(S(=O)(=O)N(C)CC(=O)N(C)Cc3ccccc3)cc2CC1C (stereo not drawn) | inactive
50 | CC(=O)Nc1cccc(C(=O)OCN2C(=O)c3ccccc3C2=O)c1 | inactive
51 | O=C1CCCCN1CCCC(=O)N1CCCC(Nc2ccc(F)cc2)C1 (stereo not drawn) | inactive
52 | COc1ccccc1CCNS(=O)(=O)c1cn(C)nc1C | inactive
53 | CSc1ccc(CN2C(=O)NC3(CCCCCC3)C2=O)cc1 | inactive
54 | Cc1ccc(N2CC(C(=O)Nc3cc(Cl)ccc3-n3cncn3)CC2=O)cc1 (stereo not drawn) | inactive
55 | CC(=O)N/N=C/c1cc2c(cc1[N+](=O)[O-])OCO2 | inactive
56 | Cc1cccc(N(C)C(=O)c2cc(S(=O)(=O)N3CCCCC3)c[nH]2)c1 | inactive
57 | CC(=O)Nc1ccc(Nc2c([N+](=O)[O-])cc(S(C)(=O)=O)cc2[N+](=O)[O-])cc1 | inactive
58 | Cc1ccc(C(=O)Oc2ccc(C(=S)N3CCOCC3)cc2)cc1 | inactive
59 | CCCc1ccc(OCC(=O)NNC(=S)NC(=O)c2ccco2)cc1 | 11.9 (active)
60 | CCN(CC(=O)NC1CCS(=O)(=O)C1)S(=O)(=O)c1ccccc1 (stereo not drawn) | inactive
61 | CCC(C)CCN1CCN=C1N(C)C (stereo not drawn) | inactive
62 | CN(C)CCCO/N=C(\c1ccccc1)c1ccncc1 | inactive
63 | Cc1ccc(NS(=O)(=O)c2ccc(-c3coc(C)n3)cc2)c(C)c1 | inactive
64 | COC(=O)c1c(C)cc(O)c(C)c1O | inactive
65 | Cc1cccc(C)c1NC(=O)N1CC=C(n2c(=O)[nH]c3ccccc32)CC1 | inactive
66 | COc1ccc(C2=CC(c3cccc(OC)c3)n3nnnc3N2)cc1 (stereo not drawn) | inactive

Row | Structure (SMILES) | B-score
67 | COc1ccccc1NC(=O)N1CCCC1C(=O)NCc1cccs1 (stereo not drawn) | inactive
68 | CC(C)(C)Oc1ncc(Br)c(OC(C)(C)C)n1 | inactive
69 | Cc1ccccc1-n1c(C)cc(/C=C2\NC(=O)NC2=O)c1C | inactive
70 | COc1cccc(Oc2ccc(N)cc2)c1 | inactive
71 | Cc1ccc(S(=O)(=O)n2nc(OC(=O)C(C)(C)C)cc2N)cc1 | inactive
72 | Cc1ccc(N(C(=O)C(F)(F)F)C(C(=O)NC2CCCCC2)c2ccncc2)cc1C (stereo not drawn) | inactive
73 | O=C(CN1C(=O)NC2(CCCCC2)C1=O)NCCC1=CCCCC1 | inactive
74 | Brc1ccc(C2=CC(c3ccco3)n3ncnc3N2)cc1 (stereo not drawn) | inactive
75 | COc1ccc(N(CC(=O)N/N=C/c2cccc3c2OCCO3)S(=O)(=O)c2ccc(NC(C)=O)cc2)cc1 | inactive
76 | COc1ccc(Cl)cc1NC(=O)CCS(=O)(=O)c1ccc(Br)cc1 | inactive
77 | COc1ccc(CCNS(=O)(=O)c2cccc3cccnc23)cc1OC | inactive
78 | CN1C(C)(C)CC(NC(=O)CCC(=O)NC2CC(C)(C)N(C)C(C)(C)C2)CC1(C)C | inactive
79 | Cc1ccc(S(=O)(=O)N(C)c2nc3ccccc3n3c(C(C)C)nnc23)cc1 | 6.54 (active)
80 | COc1ccc(C(=O)NCc2nnc(SCC(=O)Nc3cccc(OC)c3)o2)cc1 | inactive
81 | CCCC(=O)OCC(=O)Nc1cc(Cl)ccc1[N+](=O)[O-] | 9.84 (active)
82 | Cc1ccc(S(=O)(=O)N2[C@@H](c3cccc(Cl)c3)C(C(=O)O)=CC[C@H]2c2ccc(Cl)c(Cl)c2)cc1 | inactive
83 | CC1CCN(CCCNC(=O)CN2C(=O)CSc3ccc(S(=O)(=O)N4CCCCC4)cc32)CC1 | inactive
84 | COc1ccc(OC)c(/C(C)=N\NC(=O)c2cc3cc(Cl)ccc3n2C)c1 | 6.86 (active)
85 | Cc1ccc(CN(Cc2cccnc2)C(=S)Nc2cccc(Cl)c2C)cc1 | inactive
86 | CC[C@H](C)[C@@H](C(=O)N1CCNCC1)n1cc([C@@H](N)Cc2ccc(O)cc2)nn1 | inactive
87 | Cc1nc(-c2ccccc2)cn2c1nc1ccccc12 | inactive
88 | COCCNC(=O)C1CCN(S(=O)(=O)c2ccc3c(c2)OCCO3)CC1 | 24.9 (active)

Row | Structure (SMILES) | B-score
89 | C/C(=N\Nc1nc2ccccc2[nH]1)c1cccs1 | inactive
90 | CCCNc1c(N)c(=O)c1=O | inactive
91 | CC(NC(=O)c1ccc(N2CCNCC2)c([N+](=O)[O-])c1)C12CC3CC(CC(C3)C1)C2 (stereo not drawn) | 6.65 (active)
92 | COc1ccc(Nc2nnc(C)c3ccccc23)cc1 | 22.5 (active)
93 | O=C(OCc1ccc([N+](=O)[O-])cc1)C1CC(=O)N(Cc2ccccc2Cl)C1 (stereo not drawn) | inactive
94 | CN(C)CCCCCN(C)Cc1cc2ccccc2o1 | inactive
95 | CCc1cc2c(=O)c(-c3nc4ccccc4n3C)c(CCCC(=O)O)oc2cc1OC(=O)C(C)(C)C | inactive
96 | COCC(=O)Nc1c(I)c(C(=O)NCC(O)CO)c(I)c(C(=O)N(C)CC(O)CO)c1I (stereo not drawn) | inactive
97 | C/C(=N\NC(=O)c1ccoc1C)c1ccccc1O | inactive
98 | Cc1ccc(C2=N/C(=C\c3ccc(OS(=O)(=O)c4ccc(C)cc4)cc3)C(=O)O2)cc1 | inactive
99 | COc1ccc(-c2nc3cc([N+](=O)[O-])ccc3o2)cc1OC | 11 (active)
100 | Nc1cc(OC(=O)c2ccccc2Br)nn1S(=O)(=O)c1ccccc1 | 7.83 (active)
101 | CCOc1cccc2c1OC1(CCCCC1)N1N=C(c3cccnc3)CC21 (stereo not drawn) | inactive
102 | COC(=O)C1=C(C)NC2=C(C(=O)c3ccccc32)C1c1ccc(-c2ccc(C(=O)O)cc2)o1 (stereo not drawn) | 16.1 (active)
103 | CC1=C(C(=O)Nc2cc(C)ccn2)C(c2cnn(C)c2)C2=C(CC(c3ccccc3)CC2=O)N1 (stereo not drawn) | inactive
104 | CCCCN1C(N)=NC[C@@H]1CC1CCCCC1 | inactive
105 | CCC(C)Sc1nc(C)nc2c1c(=O)n(C)c(=O)n2C (stereo not drawn) | 17.1 (active)
106 | CC(=O)c1ccc(N=C2SCCCN2C(=O)C2CCCCC2)cc1 | inactive
107 | O=C(Nc1cccc(Cl)c1)c1cncn1-c1ccc(F)cc1 | 12.5 (active)
108 | CN(C(=O)CCNC(=O)Cn1ccc2ccccc2c1=O)c1ccc(Br)cc1 | inactive
